Measured values published in PubChem BioAssay.
Activity calls are given as the source filed them.

Columns and labels:
[1] = system: PRMT1 (protein arginine N-methyltransferase 1); experiment: small molecules binding arginine methyltransferase PRMT1 – biochemical, small-molecule microarray, 635 nm fluorescence, primary screen (AID 1088); settings: higher = more signal;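 note: binding of Prmt1 protein to compounds spotted on small-molecule microarray slides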
[2] = growth effects on S. cerevisiae YJM789 – YJM789 clinical isolate, OD600, 24 h, basal, primary screen (AID 1089); settings: higher = more signal, called active from +8 up or from −8 down;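 note: growth of clinical yeast isolate S. cerevisiae YJM 789 seeded 1000 cells per well; test concentration not given here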
[3] = S. pombe growth modifiers, basal conditions – strain 972, OD600, 24 h, no modulator, primary screen (AID 1090);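 note: basal condition with compound alone and no growth modifier present; test concentration not given here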; settings: S. pombe 972 growth, higher = more signal, called active from +8 up or from −8 down
[4] = budding yeast growth modifiers under rapamycin – strain BY4716, OD600, 96 h, primary screen (AID 1091); note: test concentration not given here; settings: S. cerevisiae BY4716 + rapamycin, higher = more signal, called active from +8 up or from −8 down
[5] = biological target: Torsin-1A-interacting protein 2 (Homo sapiens) (UniProt Q8NFQ8); experiment: small molecules binding lysate-expressed LULL1 – cell lysate, human LULL1 lysate, 635/667 nm fluorescence, primary screen (AID 1092); settings: small-molecule microarray, hLULL1 lysate binding, 635 nm fluorescence; higher = more signal;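 note: probe is lysate of COS7 cells overexpressing human LULL1; score merges per-feature 667 nm fluorescence with signal-to-noise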
Sequence of Torsin-1A-interacting protein 2 (Homo sapiens) (Q8NFQ8 whole entry, looked up): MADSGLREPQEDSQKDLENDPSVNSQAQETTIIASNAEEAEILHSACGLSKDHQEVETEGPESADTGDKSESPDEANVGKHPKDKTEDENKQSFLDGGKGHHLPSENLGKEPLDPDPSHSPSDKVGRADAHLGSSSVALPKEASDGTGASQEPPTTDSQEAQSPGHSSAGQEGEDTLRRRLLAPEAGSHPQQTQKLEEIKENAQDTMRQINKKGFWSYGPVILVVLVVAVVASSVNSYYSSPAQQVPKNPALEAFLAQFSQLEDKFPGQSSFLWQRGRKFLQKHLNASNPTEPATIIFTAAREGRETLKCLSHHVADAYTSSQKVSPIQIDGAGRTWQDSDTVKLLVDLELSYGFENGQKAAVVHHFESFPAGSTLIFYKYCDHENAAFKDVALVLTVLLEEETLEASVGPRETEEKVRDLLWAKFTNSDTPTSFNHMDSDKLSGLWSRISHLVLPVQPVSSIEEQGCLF

[6] = optical density change of DRC41 E. coli – strain DRC41, OD650, 24 h, E. coli filamentation project, primary screen (AID 1093);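 note: MC1000 strain lacking acrAB efflux and sulA so SOS filamentation is blocked; test concentration not given here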; settings: E. coli DRC41 growth, higher = more signal, called active from +8 up or from −8 down
[7] = probe aLefty2 binding to arrayed compounds – biochemical, biotinylated probe, 635/667 nm fluorescence, primary screen (AID 1094); settings: small-molecule microarray, higher = more signal;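 note: score merges spot fluorescence near 667 nm with spot signal-to-noise ratio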
[8] = system: Noggin (protein binding on small-molecule microarray); experiment: small molecules binding Noggin protein – biochemical, 635/667 nm fluorescence, primary screen (AID 1095); settings: 635 nm fluorescence, higher = more signal;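 note: score merges 667 nm feature fluorescence with signal to noise over triplicate slides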
[9] = biological target: Neurogenic locus notch homolog protein 3 (Homo sapiens) (UniProt Q9UM47); experiment: small molecules binding NOTCH3 protein – biochemical, 635/667 nm fluorescence, primary screen (AID 1096); settings: small-molecule microarray, 635 nm fluorescence, higher = more signal
Sequence of Neurogenic locus notch homolog protein 3 (Homo sapiens) (Q9UM47 whole entry, looked up): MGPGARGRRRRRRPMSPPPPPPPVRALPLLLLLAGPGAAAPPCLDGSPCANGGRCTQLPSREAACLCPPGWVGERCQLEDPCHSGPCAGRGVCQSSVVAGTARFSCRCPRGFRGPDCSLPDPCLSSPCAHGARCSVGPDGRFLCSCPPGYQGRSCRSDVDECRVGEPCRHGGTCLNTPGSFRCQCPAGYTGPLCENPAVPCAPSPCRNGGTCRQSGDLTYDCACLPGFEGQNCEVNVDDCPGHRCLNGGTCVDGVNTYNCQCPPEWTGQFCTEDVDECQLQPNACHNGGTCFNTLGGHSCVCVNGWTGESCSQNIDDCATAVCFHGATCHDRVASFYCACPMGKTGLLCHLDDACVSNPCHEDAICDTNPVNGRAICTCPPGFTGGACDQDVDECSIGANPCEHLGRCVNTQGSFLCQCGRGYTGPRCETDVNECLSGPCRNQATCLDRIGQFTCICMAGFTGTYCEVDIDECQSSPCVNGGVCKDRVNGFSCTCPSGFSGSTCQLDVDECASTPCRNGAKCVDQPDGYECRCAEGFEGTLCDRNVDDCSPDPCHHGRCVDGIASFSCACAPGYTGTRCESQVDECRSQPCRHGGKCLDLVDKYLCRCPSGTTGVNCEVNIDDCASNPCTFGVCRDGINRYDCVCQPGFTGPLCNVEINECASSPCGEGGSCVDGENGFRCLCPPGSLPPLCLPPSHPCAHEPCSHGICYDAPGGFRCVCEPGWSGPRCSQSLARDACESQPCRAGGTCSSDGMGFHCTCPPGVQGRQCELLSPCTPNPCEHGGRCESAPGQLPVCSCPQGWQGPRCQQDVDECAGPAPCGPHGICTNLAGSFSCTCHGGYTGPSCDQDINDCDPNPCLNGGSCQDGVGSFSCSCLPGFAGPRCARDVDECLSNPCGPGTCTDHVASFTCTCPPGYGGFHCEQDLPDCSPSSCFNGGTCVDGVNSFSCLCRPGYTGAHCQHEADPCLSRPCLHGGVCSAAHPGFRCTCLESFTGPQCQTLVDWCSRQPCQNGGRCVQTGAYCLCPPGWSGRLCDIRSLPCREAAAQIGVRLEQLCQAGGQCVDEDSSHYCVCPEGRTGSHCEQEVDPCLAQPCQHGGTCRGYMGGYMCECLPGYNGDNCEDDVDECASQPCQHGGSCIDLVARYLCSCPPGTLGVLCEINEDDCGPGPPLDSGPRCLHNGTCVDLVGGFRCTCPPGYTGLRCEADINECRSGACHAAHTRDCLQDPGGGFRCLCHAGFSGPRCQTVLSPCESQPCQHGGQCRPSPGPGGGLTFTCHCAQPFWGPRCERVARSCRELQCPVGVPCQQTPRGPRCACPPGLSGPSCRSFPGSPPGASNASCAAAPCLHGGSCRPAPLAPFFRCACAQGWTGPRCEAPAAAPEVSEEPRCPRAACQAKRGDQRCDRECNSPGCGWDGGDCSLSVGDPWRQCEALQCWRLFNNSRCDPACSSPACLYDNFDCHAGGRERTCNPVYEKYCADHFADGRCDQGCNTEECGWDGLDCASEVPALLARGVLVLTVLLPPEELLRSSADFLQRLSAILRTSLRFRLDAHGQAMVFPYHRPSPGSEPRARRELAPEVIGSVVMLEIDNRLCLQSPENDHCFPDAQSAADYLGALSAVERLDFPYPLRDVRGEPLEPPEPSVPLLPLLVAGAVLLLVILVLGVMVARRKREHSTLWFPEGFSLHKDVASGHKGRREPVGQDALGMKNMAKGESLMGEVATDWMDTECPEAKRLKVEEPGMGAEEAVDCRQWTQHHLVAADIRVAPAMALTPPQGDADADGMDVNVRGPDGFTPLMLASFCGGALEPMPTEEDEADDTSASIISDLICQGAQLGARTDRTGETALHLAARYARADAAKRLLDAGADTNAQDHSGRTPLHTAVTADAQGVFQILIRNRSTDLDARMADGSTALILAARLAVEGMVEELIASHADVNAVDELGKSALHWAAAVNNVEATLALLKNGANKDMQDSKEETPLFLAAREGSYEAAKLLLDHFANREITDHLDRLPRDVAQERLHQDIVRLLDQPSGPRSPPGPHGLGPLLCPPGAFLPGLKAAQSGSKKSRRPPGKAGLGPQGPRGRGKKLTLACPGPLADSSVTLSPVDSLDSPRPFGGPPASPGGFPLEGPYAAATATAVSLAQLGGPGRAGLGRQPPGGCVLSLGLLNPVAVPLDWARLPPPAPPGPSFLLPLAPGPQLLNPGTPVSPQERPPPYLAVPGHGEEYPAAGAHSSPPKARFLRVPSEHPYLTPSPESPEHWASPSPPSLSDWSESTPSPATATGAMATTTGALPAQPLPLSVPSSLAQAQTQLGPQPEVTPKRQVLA

[10] = probe aEGFR binding to arrayed compounds – biochemical, biotinylated probe, 635/667 nm fluorescence, primary screen (AID 1097); settings: small-molecule microarray, higher = more signal;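 note: probe is a biotinylated anti-EGFR antibody binding compounds printed on slides; score combines fluorescence near 667 nm and signal to noise of each spot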

Structure (SMILES) | composite z-score [1] | z-score [2] | z-score [3] | z-score [4] | composite z-score [5] | z-score [6] | composite z-score [7] | composite z-score [8] | composite z-score [9] | composite z-score [10]
Cc1ccc(S[C@]2(C(=O)NCCCN(C)C)CC(=O)N(Cc3ccccc3)[C@@H]2c2ccc(CO)cc2)cc1 | 1.25 | -0.933 (inactive) | -1.18 (inactive) | -1.03 (inactive) | 2.01 | -0.0465 (inactive) | 0.555 | -0.511 | -0.631 | -0.152
C=CCC(OC(C)=O)[C@@H]1[C@@H](N(Cc2cc3ccccc3o2)C(=O)c2ccc(C)cc2)c2cc(OCCCO)ccc2N1C(=O)c1ccc(-c2ccccc2)cc1 (stereo not given in full) | -0.486 | -6.89 (inactive) | -1.27 (inactive) | -2.17 (inactive) | 0.666 | -0.818 (inactive) | 0 | 0.132 | -0.217 | -0.258
CCOC(=O)C=Cc1cccc(OC)c1O | 0.124 | -9.3 (active) | -7.21 (inactive) | -0.346 (inactive) | 0.0496 | -0.0998 (inactive) | -0.249 | -1.09 | -0.125 | -0.209
C=CCC(OC(C)=O)[C@@H]1[C@@H](N(Cc2ccc(-c3cccc(C(F)(F)F)c3)o2)C(=O)Cc2ccc(OC)cc2)c2cc(OCCCO)ccc2N1C(=O)Cc1ccc(OC)cc1 (stereo not given in full) | -0.0091 | -0.816 (inactive) | -0.566 (inactive) | -0.918 (inactive) | -0.106 | 1.48 (inactive) | -0.107 | -0.239 | -0.869 | -0.178
CC(C)C(O)C1C=CC2C(=O)N(C)C(=O)C2N1N1CCCCC1 (stereo not given) | 0.594 | 0.252 (inactive) | 0.891 (inactive) | -0.199 (inactive) | 3.58 | -1.46 (inactive) | 0.169 | 0.315 | 0.217 | 0.0635
CCCNC(=O)[C@@]1(C)c2ccccc2C(=O)N(Cc2cc(F)cc(C(F)(F)F)c2)[C@H]1c1ccc(CO)cc1 | 0.136 | -1.34 (inactive) | -0.974 (inactive) | -1.24 (inactive) | 2.08 | 0.423 (inactive) | -0.174 | 0.0391 | -0.131 | -0.194
C=CC[C@@]1(C(N)=O)N=C(c2ccc(OCCCO)cc2)O[C@@H]1c1ccccc1N=[N+]=[N-] | 1.14 | -0.545 (inactive) | 0.0584 (inactive) | -1.15 (inactive) | 2.44 | 1.4 (inactive) | 0.429 | 0.404 | -0.299 | 0.317
COCCCNC(=O)[C@@]1(Sc2ccc(C)cc2)CC(=O)N(Cc2ccccc2)[C@@H]1c1ccc(CO)cc1 | 0.983 | -0.0867 (inactive) | 0.163 (inactive) | -0.455 (inactive) | 2.66 | -0.0977 (inactive) | -0.27 | -0.408 | -0.0703 | 0.03
COc1ccc(C(O)C2C=CC3C(=O)N(c4ccccc4)C(=O)C3N2Nc2ccccc2)c2ccccc12 (stereo not given) | 0.802 | -1.41 (inactive) | 1.81 (inactive) | -0.0303 (inactive) | 2.23 | -0.807 (inactive) | 0.189 | -0.659 | 0.459 | -0.0949
O=C1C2C=CC(C(O)c3ccccn3)N(Nc3ccccc3F)C2C(=O)N1c1ccccc1 (stereo not given) | 0.0392 | 0.839 (inactive) | 0.0161 (inactive) | -0.207 (inactive) | 1 | -0.717 (inactive) | -0.0561 | 0.0291 | -0.584 | -0.0581
CCCCCCC#C[Si](O[C@H](c1ccccc1)c1cn([C@H](C)c2ccccc2)nn1)(C(C)C)C(C)C | 0.789 | -0.285 (inactive) | 0.994 (inactive) | -0.0401 (inactive) | 0.828 | 1.33 (inactive) | -0.211 | 0.476 | 0.579 | -0.099
